Reference: PubChem BioAssay
The source made the active and inactive calls.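 The calls were made as follows, unless noted: active = visually confirmed hit in the image check and inhibition above 20%; inconclusive = visually confirmed hit but inhibition not above 20%; inactive = no visual hit in the image check.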

Columns and labels:
[1] = inhibitors of TNFa-induced NFkB p65 translocation, primary screen, imaging, HUVEC, MLSMR starter and 10KST1 sets (AID 438;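 active = inhibition above 20% together with a positive visual image hit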;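 also: compound added about 3h40 before a 20 min TNFalpha stimulation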;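 as to inhibition: signal is the nuclear over cytoplasmic p65 intensity ratio per well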); conditions: HUVEC TNFa-induced p65 nuclear translocation; cell count: measured here: nuclei count (cytotoxicity indicator), at 2.08 µM; inhibition: at 2 µM, stronger effect = higher value, 0% TNFa-plus-vehicle, 100% no-TNFa wells
[2] = inhibitors of mutant huntingtin aggregation, primary screen, imaging, exon1htt(103Q)mCFP cells, high-content imaging (AID 483;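 active = visual image review flags a hit and inhibition of aggregation exceeds 20%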;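 also: compound exposure lasted 3 days before fixation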;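 as to nuclei count: percent of the per-plate median nuclei count of sample wells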); conditions: exon1htt(103Q)mCFP cell line, aggregate imaging, at 2 µM; inhibition of aggregation: stronger effect = higher value; nuclei count: measured here: cell count, toxicity
[3] = inhibitors of E-selectin induction by TNFa, primary screen, imaging, HUVEC, immunofluorescence, MLSMR starter and 10KST1 sets (AID 487); conditions: HUVEC TNFalpha-induced E-selectin immunofluorescence imaging, at 2 µM; inhibition: stronger effect = higher value; nuclei count: measured here: cell number, toxicity;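 as to inhibition: signal is fraction of cell area covered by stained E-selectin grains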;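 as to nuclei count: 100% = median nuclei count of all wells on the same plate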
[4] = target: Voltage-gated potassium channel subunit beta-2 (Rattus norvegicus) (UniProt P62483); test: KvBeta enzyme negative modulators, primary screen, biochemical, NADPH fluorescence (AID 622;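 active = fluorescence slope higher than the sample average by over 3 SD, cut at about -0.22 in these data, passing the limit was not always enough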;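 also: slope of raw intensity against log time taken from 70 to 1610 s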); conditions: recombinant KvBeta, 4-cyanobenzaldehyde reduction, at 10 µM, stronger effect = higher value
[5] = target: Voltage-gated potassium channel subunit beta-2 (Rattus norvegicus) (UniProt P62483); test: KvBeta positive modulators, primary screen, biochemical, NADPH fluorescence (AID 623;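 active = NADPH fluorescence slope more negative than the mean of all samples by about 3 SD, 99.7% confidence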;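 also: fluorescence intensity change per second fitted from 20 to 320 s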); conditions: Recombinant KvBeta, NADPH fluorescence decrease slope, 10 min; at 10 µM; stronger effect = lower value
[6] = target: Alpha-2C adrenergic receptor (Homo sapiens) (UniProt P18825); test: modulators of alpha2C/GIRK thallium flux, primary screen, cell-based, HEK293 alpha2C/GIRK1/2 (AID 624;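 active = fluorescence slope after compound addition differing from the mean of all screened samples at 99.7% confidence, in either direction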;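 also: slope of fluorescence ratio to pre-addition baseline per second over 15 to 24 s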); conditions: thallium flux BTC fluorescence, at 10 µM, actives lie on both sides
[7] = inhibitors of Sendai virus-induced IRF3 signaling, primary screen, TLR/RLR signaling modifier project, cell-based, Sendai virus stimulus, luciferase, 10K MLSCN set (AID 602276;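 active = inhibition at or above 50% at 10 µM; inactive = inhibition below 50%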;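 also: firefly luciferase from ISG56 promoter only with Renilla not read in this screen; 0% = Sendai virus plus DMSO and 100% = medium plus DMSO without virus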); conditions: HEK293 RL24 IRF3 luciferase reporter, at 10 µM, stronger effect = higher value
[8] = inhibitors of poly I:C-induced TLR3 signaling, primary screen, cell-based, poly I:C stimulus, luciferase, 10K MLSCN set (AID 602277;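 active = inhibition of the reporter signal at or above 50%; inactive = inhibition below 50%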); conditions: HEK293-TLR3 RL24 IRF3 luciferase reporter, at 10 µM, stronger effect = higher value

Alpha-2C adrenergic receptor (Homo sapiens), sequence (P18825 whole entry, looked up): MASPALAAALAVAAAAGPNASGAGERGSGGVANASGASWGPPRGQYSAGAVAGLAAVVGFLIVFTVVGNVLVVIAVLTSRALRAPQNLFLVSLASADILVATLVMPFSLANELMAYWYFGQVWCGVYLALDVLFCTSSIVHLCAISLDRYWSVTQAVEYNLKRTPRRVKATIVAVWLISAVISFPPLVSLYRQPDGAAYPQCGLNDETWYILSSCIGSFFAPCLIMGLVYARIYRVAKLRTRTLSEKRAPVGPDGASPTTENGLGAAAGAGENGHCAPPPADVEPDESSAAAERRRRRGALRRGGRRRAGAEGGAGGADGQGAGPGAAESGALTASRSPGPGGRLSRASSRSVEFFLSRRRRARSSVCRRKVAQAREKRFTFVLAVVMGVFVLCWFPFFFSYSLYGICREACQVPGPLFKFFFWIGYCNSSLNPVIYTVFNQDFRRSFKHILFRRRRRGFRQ
Voltage-gated potassium channel subunit beta-2 (Rattus norvegicus), sequence (P62483 whole entry, looked up): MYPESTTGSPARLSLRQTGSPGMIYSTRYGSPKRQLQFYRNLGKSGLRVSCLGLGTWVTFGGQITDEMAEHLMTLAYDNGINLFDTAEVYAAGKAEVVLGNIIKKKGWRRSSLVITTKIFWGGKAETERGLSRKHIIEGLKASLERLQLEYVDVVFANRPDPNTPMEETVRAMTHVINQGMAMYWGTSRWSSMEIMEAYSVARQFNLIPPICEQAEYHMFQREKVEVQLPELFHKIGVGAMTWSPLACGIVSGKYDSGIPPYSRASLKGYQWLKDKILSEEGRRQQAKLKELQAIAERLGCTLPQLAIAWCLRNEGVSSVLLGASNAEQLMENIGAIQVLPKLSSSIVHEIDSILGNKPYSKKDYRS

For `O=S(=O)(c1ccc(F)c(Cl)c1)N1CCCC1`, the cell count [1] was 331, the inhibition [1] was 2.2% (inactive) and the inhibition of aggregation [2] was 8.7% (inactive). For the same compound, the nuclei count [2] was 98.5%, the inhibition [3] was 31.8% (inactive) and the nuclei count [3] was 99.6%. The fluorescence slope [4] was -0.486 (inactive), the NADPH fluorescence slope [5] was -1e-05 (inactive) and the slope [6] was 0.00653 (inactive). The inhibition [7] was 2.45% (inactive) and the inhibition [8] was 30.3% (inactive).
For `Cc1noc(C)c1COc1cccc(C(=O)Nc2ccc(C#N)cc2)c1`, the cell count [1] was 422, the inhibition [1] was 0.4% (inactive) and the inhibition of aggregation [2] was 3.1% (inactive). The nuclei count [2] was 94.2%, the inhibition [3] was -15.6% (inactive) and the nuclei count [3] was 106%. For the same compound, the fluorescence slope [4] was -0.455 (inactive), the NADPH fluorescence slope [5] was -4.9e-05 (inactive) and the slope [6] was 0.00473 (inactive). For the same compound, the inhibition [7] was 2.49% (inactive) and the inhibition [8] was -0.298% (inactive).
For `CCOC(=O)N1CCC(NC(=O)CCN2C(=O)COc3ccccc32)CC1`, the cell count [1] was 322, the inhibition [1] was -2.6% (inactive) and the inhibition of aggregation [2] was 11.5% (inactive). The nuclei count [2] was 106%, the inhibition [3] was -22.4% (inactive) and the nuclei count [3] was 127%. The fluorescence slope [4] was -0.27 (inactive), the NADPH fluorescence slope [5] was 1.7e-05 (inactive) and the slope [6] was 0.00554 (inactive). For the same compound, the inhibition [7] was 17% (inactive) and the inhibition [8] was 17.2% (inactive).
In the case of `c1ccc(N2CCN(Cc3cn4cccnc4n3)CC2)cc1`, the cell count [1] was 683, the inhibition [1] was -18.4% (inactive) and the inhibition of aggregation [2] was -18.4% (inactive). For the same compound, the nuclei count [2] was 107%, the inhibition [3] was -36.1% (inactive) and the nuclei count [3] was 101%. For the same compound, the fluorescence slope [4] was -0.494 (inactive), the NADPH fluorescence slope [5] was -4e-06 (inactive) and the slope [6] was 0.00602 (inactive). For the same compound, the inhibition [7] was 8.99% (inactive) and the inhibition [8] was 18.5% (inactive).
For `CCCc1cc(C(=O)Nc2sc3c(c2C#N)CCC3)no1`, the cell count [1] was 633, the inhibition [1] was -2.9% (inactive) and the inhibition of aggregation [2] was 11.9% (inactive). For the same compound, the nuclei count [2] was 95.8%, the inhibition [3] was -34.8% (inactive) and the nuclei count [3] was 116%. The fluorescence slope [4] was -0.568 (inactive), the NADPH fluorescence slope [5] was -2.8e-05 (inactive) and the slope [6] was 0.00643 (inactive). For the same compound, the inhibition [7] was 7.08% (inactive) and the inhibition [8] was 10.9% (inactive).
In the case of `O=c1c2c(-c3ccccc3)csc2nc2n1CCC2`, the cell count [1] was 518, the inhibition [1] was -18.3% (inactive) and the inhibition of aggregation [2] was -0.8% (inactive). For the same compound, the nuclei count [2] was 87%, the inhibition [3] was 20.1% (inactive) and the nuclei count [3] was 144%. The fluorescence slope [4] was -0.588 (inactive), the NADPH fluorescence slope [5] was -8.9e-06 (inactive) and the slope [6] was 0.00513 (inactive). The inhibition [7] was -15.3% (inactive) and the inhibition [8] was 1.9% (inactive).
With `COc1ccc(NC(=O)CN2CCCCC2)cc1` the cell count [1] was 494, the inhibition [1] was -1.5% (inactive) and the inhibition of aggregation [2] was 5.5% (inactive). For the same compound, the nuclei count [2] was 110%, the inhibition [3] was -23.4% (inactive) and the nuclei count [3] was 121%. The fluorescence slope [4] was -0.414 (inactive), the NADPH fluorescence slope [5] was -2.7e-05 (inactive) and the slope [6] was 0.00355 (inactive). For the same compound, the inhibition [7] was 3.07% (inactive) and the inhibition [8] was 11.2% (inactive).
For `O=C(O)c1ccc2c(c1)C(=O)N(c1ccc(Cl)cn1)C2=O`, the cell count [1] was 675, the inhibition [1] was -4.5% (inactive) and the inhibition of aggregation [2] was 14.8% (inactive). The nuclei count [2] was 84.8%, the inhibition [3] was -72% (inactive) and the nuclei count [3] was 131%. For the same compound, the fluorescence slope [4] was -0.55 (inactive), the NADPH fluorescence slope [5] was -2.8e-05 (inactive) and the slope [6] was 0.00724 (inactive). For the same compound, the inhibition [7] was 10.9% (inactive) and the inhibition [8] was 29.8% (inactive).
In the case of `CCc1ccc(N2CC34C=CC(O3)C(C(=O)OC)C4C2=O)cc1` (stereo not drawn), the cell count [1] was 535, the inhibition [1] was 4% (inactive) and the inhibition of aggregation [2] was 11.3% (inactive). The nuclei count [2] was 85.3%, the inhibition [3] was -7.9% (inactive) and the nuclei count [3] was 101%. For the same compound, the fluorescence slope [4] was -0.589 (inactive), the NADPH fluorescence slope [5] was 6.6e-06 (inactive) and the slope [6] was 0.00784 (inactive). For the same compound, the inhibition [7] was 7.96% (inactive) and the inhibition [8] was 30.4% (inactive).
For `CC(C)C1N=C2c3ccccc3N=C(SCc3cc(=O)n4ccccc4n3)N2C1=O` (stereo not drawn), the cell count [1] was 646, the inhibition [1] was -10.9% (inactive) and the inhibition of aggregation [2] was 4.4% (inactive). The nuclei count [2] was 58.8%, the inhibition [3] was -35.3% (inactive) and the nuclei count [3] was 90%. For the same compound, the fluorescence slope [4] was -0.451 (inactive), the NADPH fluorescence slope [5] was 2.2e-05 (inactive) and the slope [6] was 0.00398 (inactive). For the same compound, the inhibition [7] was 6.75% (inactive) and the inhibition [8] was -22.1% (inactive).
In the case of `CC(C)(C)NC(=O)CN(C(=O)CS(=O)CC(=O)Nc1ccc(F)cc1)c1ccc(Cl)cc1` (stereo not drawn), the cell count [1] was 879, the inhibition [1] was -4.2% (inactive) and the inhibition of aggregation [2] was 3.2% (inactive). For the same compound, the nuclei count [2] was 66.8%, the inhibition [3] was -9.8% (inactive) and the nuclei count [3] was 118%. The fluorescence slope [4] was -0.35 (inactive), the NADPH fluorescence slope [5] was 1.3e-05 (inactive) and the slope [6] was 0.00479 (inactive). The inhibition [7] was 19.1% (inactive) and the inhibition [8] was 19.5% (inactive).
For `COc1ccccc1NC(=O)C1=C(C)Nc2nnnn2C1c1ccccc1OC` (stereo not drawn), the cell count [1] was 453, the inhibition [1] was -0.5% (inactive) and the inhibition of aggregation [2] was -7.9% (inactive). The nuclei count [2] was 90.1%, the inhibition [3] was 8.8% (inactive) and the nuclei count [3] was 82.2%. The fluorescence slope [4] was -0.415 (inactive), the NADPH fluorescence slope [5] was 7.3e-06 (inactive) and the slope [6] was 0.00379 (inactive). For the same compound, the inhibition [7] was 10.5% (inactive) and the inhibition [8] was 33.5% (inactive).
With `CCN(CC)C(=O)C1CCCN(c2ncnc3c2cnn3-c2ccc(Cl)cc2)C1` (stereo not drawn) the cell count [1] was 745, the inhibition [1] was -5.2% (inactive) and the inhibition of aggregation [2] was 0.8% (inactive). The nuclei count [2] was 103%, the inhibition [3] was -21.1% (inactive) and the nuclei count [3] was 109%. The fluorescence slope [4] was -0.543 (inactive), the NADPH fluorescence slope [5] was -1.7e-05 (inactive) and the slope [6] was 0.00713 (inactive). The inhibition [7] was 10.8% (inactive) and the inhibition [8] was 53.6% (active).
